In the library only some 2.2% were active in any assay of this set; here they are far more common.
BaF3 tox: reduces parental Ba/F3 cell viability, JAK2V617F counter-screen; CellTiter-Glo ATP luminescence; inhibition, % at 5.6 µM; hit rate 1.1% among 220,000; AID 1486;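 active = inhibition above a per-campaign cutoff, the mean inhibition of all tested compounds plus 3 SD, cut at about 27% in these data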
KLF5 inh: kruppel-like factor 5 inhibition; DLD-1 KLF5 promoter-luciferase reporter, luminescence; inhibition, % at 5 µM; hit rate 0.23% among 290,000;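 active = inhibition above a per-plate limit of that plate's mean compound inhibition plus 3 SD, cut at about 60% in these data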;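 also: higher means less KLF5 promoter-driven luciferase light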
APP 5UTR inh: APP translation inhibition. SH-SY5Y APP 5'UTR-luciferase reporter, luminescence. inhibition, % at 2 µM. hit rate 0.82% among 190,000. AID 1285;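 active = inhibition above a set limit, derived from the sample mean plus 3 SD, cut at about 45% in these data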
IEC-6 cytotox: IEC-6 cytotoxicity, counter-screen for KLF5 inhibitors; luminescence viability; inhibition, % at 5 µM; hit rate 0.78% among 290,000; AID 1825
aSyn 5UTR inh: MLPCN primary screen, SNCA 5' untranslated region. alpha-synuclein 5'UTR reporter, inhibitor activity. inhibition, % (tested at 7.5 µM). hit rate 0.82% among 300,000; in the data active = inhibition above about 60%;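 also: H4 neuroglioblastoma cells stably carrying SNCA 5'UTR luciferase fusion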
Ba/F3 V617F tox: loss of viability in JAK2V617F-driven Ba/F3 cells | Ba/F3 EpoR-JAK2V617F viability, ATP luminescence | AID 1446 | hit rate 1.1% among 220,000 | inhibition, % at 5.6 µM;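 active = inhibition above the campaign mean plus 3 SD over all tested compounds, cut at about 24% in these data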;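 also: cytokine-independent growth of Ba/F3 cells driven by EpoR plus mutant JAK2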
IEC-6 cytotox cf: IEC-6 cytotoxicity, confirmation assay | shares compounds with IEC-6 cytotox | IEC-6 rat intestinal epithelial viability, luminescence | inhibition, % at 5 µM | hit rate 63% among 1,900 | AID 1907
Numbers stand for hits. Rule as the data show it, unless noted: active = inhibition above about 22%; inactive = the rest.

For Nc1nc(-c2ccccc2)cc(N2CCCCC2)n1 the results were BaF3 tox 77, KLF5 inh inactive, APP 5UTR inh 94, IEC-6 cytotox 82, aSyn 5UTR inh inactive, Ba/F3 V617F tox 70 and IEC-6 cytotox cf 59.
CC(C)C(NS(=O)(=O)c1ccc2c(c1)C(C)(C)C(=O)N2C)C(=O)NCc1ccccc1Cl (stereo unspecified) was read as KLF5 inh inactive, IEC-6 cytotox inactive and aSyn 5UTR inh inactive.
`O=C(c1cccc(-c2ccccc2)c1)N1CC[C@@H](N2CCC(O)CC2)[C@H](O)C1` gave KLF5 inh inactive, IEC-6 cytotox inactive and aSyn 5UTR inh inactive.
Screening COCCN(C(=O)Nc1ccccc1OC)c1nc2ccccc2s1 returned KLF5 inh inactive, IEC-6 cytotox 45.1, aSyn 5UTR inh inactive and IEC-6 cytotox cf 31.3.
`O=C(Nc1nc2ccccc2[nH]1)c1ccc([N+](=O)[O-])cc1` gave BaF3 tox inactive, KLF5 inh inactive, APP 5UTR inh inactive, IEC-6 cytotox inactive, aSyn 5UTR inh inactive and Ba/F3 V617F tox inactive.
Screening CC1CCN(S(=O)(=O)c2cccc(C(=O)N3CCN(c4ccc(F)cc4)CC3)c2)CC1 returned KLF5 inh inactive, IEC-6 cytotox inactive and aSyn 5UTR inh inactive.
`O=C(CCc1ccccc1)Nc1ccc(Cl)cn1` gave BaF3 tox 50.9, KLF5 inh inactive, APP 5UTR inh 75.3, IEC-6 cytotox 67.8, aSyn 5UTR inh inactive, Ba/F3 V617F tox 67.2 and IEC-6 cytotox cf 40.4.
`Cc1ccc(NC(=O)c2ccccc2)cc1` gave BaF3 tox inactive, KLF5 inh inactive, APP 5UTR inh inactive, IEC-6 cytotox inactive, aSyn 5UTR inh inactive and Ba/F3 V617F tox inactive.
CC(=O)c1ccc(Nc2c3c(nc4ccccc24)CCCC3)cc1 was read as BaF3 tox inactive, KLF5 inh inactive, IEC-6 cytotox 25, aSyn 5UTR inh inactive, Ba/F3 V617F tox inactive and IEC-6 cytotox cf inactive.
C=CCN1C(=O)N/C(=C/c2ccc(N3CCOCC3)o2)C1=O was read as BaF3 tox 78, KLF5 inh inactive, APP 5UTR inh 88, IEC-6 cytotox 32, aSyn 5UTR inh inactive, Ba/F3 V617F tox 95 and IEC-6 cytotox cf inactive.
For CCCCNC(=O)CC(C(=O)N1CCc2ccccc21)n1ccnc1 (stereo unspecified) the results were BaF3 tox inactive, KLF5 inh inactive, APP 5UTR inh inactive, IEC-6 cytotox inactive, aSyn 5UTR inh inactive and Ba/F3 V617F tox inactive.
Screening O=C(NCc1ccccc1)c1nc(S(=O)(=O)Cc2ccccc2)ncc1Cl returned KLF5 inh inactive, IEC-6 cytotox 52, aSyn 5UTR inh inactive and IEC-6 cytotox cf 24.
Screening Cc1cc(C)n(-c2nnc3c4ccccc4n(C)c3n2)n1 returned BaF3 tox inactive, KLF5 inh inactive, IEC-6 cytotox inactive, aSyn 5UTR inh inactive and Ba/F3 V617F tox inactive.
For COCCCNC(=S)N/N=C/c1cccc(OC)c1O the results were BaF3 tox inactive, KLF5 inh inactive, IEC-6 cytotox 60, Ba/F3 V617F tox inactive and IEC-6 cytotox cf inactive.
Cc1ccc(C)c(C(=O)CSc2nc3ccccc3c(=O)[nH]2)c1 was read as BaF3 tox inactive, KLF5 inh inactive, APP 5UTR inh inactive, IEC-6 cytotox 44.0, aSyn 5UTR inh inactive, Ba/F3 V617F tox inactive and IEC-6 cytotox cf 48.0.
CC(=O)n1cc(Nc2ccccc2C(=O)O)c2ccccc21 was read as BaF3 tox inactive, KLF5 inh inactive, APP 5UTR inh inactive, IEC-6 cytotox inactive, aSyn 5UTR inh inactive and Ba/F3 V617F tox inactive.
`Cc1nc2cc3ccccc3cc2n1C` gave BaF3 tox inactive, KLF5 inh inactive, APP 5UTR inh inactive, IEC-6 cytotox inactive, aSyn 5UTR inh inactive and Ba/F3 V617F tox inactive.
`CCOc1c(Cl)cc(C(=O)Nc2ccccc2C(=O)O)cc1Cl` gave BaF3 tox 26.7, KLF5 inh inactive, APP 5UTR inh inactive, IEC-6 cytotox 36.8, aSyn 5UTR inh inactive, Ba/F3 V617F tox 25.2 and IEC-6 cytotox cf inactive.
CCOC(=O)c1ccc(NC(=S)N2CCN(C(=O)C3CCCO3)CC2)cc1 (stereo unspecified) was read as KLF5 inh inactive, IEC-6 cytotox 29, aSyn 5UTR inh inactive and IEC-6 cytotox cf inactive.
`CCCn1c(CN(Cc2ccccc2)Cc2ccccc2)nc2c1c(=O)n(C)c(=O)n2C` gave BaF3 tox inactive, KLF5 inh inactive, APP 5UTR inh inactive, IEC-6 cytotox inactive, aSyn 5UTR inh inactive and Ba/F3 V617F tox inactive.
For Nc1cc(=O)[nH]c(SCCSc2cc(Cl)ccc2Cl)n1 the results were KLF5 inh inactive, IEC-6 cytotox inactive and aSyn 5UTR inh inactive.
`Cn1c(=S)[nH]c2[nH]c(=O)cnc2c1=O` gave BaF3 tox inactive, KLF5 inh inactive, APP 5UTR inh inactive, IEC-6 cytotox inactive, aSyn 5UTR inh inactive and Ba/F3 V617F tox inactive.
COC(=O)C1C(=O)c2c([nH]c(C(=O)OC3CCCC3)c2C)CC1C (stereo unspecified) was read as BaF3 tox inactive, KLF5 inh inactive, APP 5UTR inh inactive, IEC-6 cytotox inactive, aSyn 5UTR inh inactive and Ba/F3 V617F tox inactive.
Cc1cccc(C(=O)Nc2ccccc2SCC2CSc3nc4ccccc4c(=O)n32)c1 (stereo unspecified) was read as BaF3 tox inactive, KLF5 inh inactive, APP 5UTR inh inactive, IEC-6 cytotox 65.6, aSyn 5UTR inh inactive, Ba/F3 V617F tox inactive and IEC-6 cytotox cf 44.0.
Nc1c(C(=O)c2ccccc2)sc2nsc(SCCN3CCOCC3)c12 was read as BaF3 tox inactive, KLF5 inh inactive, IEC-6 cytotox inactive, aSyn 5UTR inh inactive and Ba/F3 V617F tox inactive.
Screening Cc1ccc2[nH]c3c(N4CCN(Cc5ccccc5)CC4)ncnc3c2c1 returned BaF3 tox inactive, KLF5 inh inactive, APP 5UTR inh inactive, IEC-6 cytotox inactive, aSyn 5UTR inh inactive and Ba/F3 V617F tox inactive.
For O=C(NNC(=O)C12CC3CC(CC(C3)C1)C2)c1ccccn1 the results were BaF3 tox inactive, KLF5 inh inactive, IEC-6 cytotox 22.1, aSyn 5UTR inh inactive, Ba/F3 V617F tox inactive and IEC-6 cytotox cf 38.9.
`Cc1c(C(=O)OCC(C)C)[nH]c2c1C(=O)CC(c1ccco1)C2` (stereo unspecified) gave BaF3 tox 75.7, KLF5 inh inactive, APP 5UTR inh 95.7, IEC-6 cytotox 80.9, aSyn 5UTR inh 69.9, Ba/F3 V617F tox 78.7 and IEC-6 cytotox cf 57.0.
For Cc1ccc(-c2nc(N)c3c(-c4ccc(C)cc4)nn(C(C)(C)C)c3n2)cc1 the results were BaF3 tox inactive, KLF5 inh inactive, APP 5UTR inh inactive, IEC-6 cytotox inactive, aSyn 5UTR inh inactive and Ba/F3 V617F tox inactive.
Screening COc1ccc(/C=N/NC(=O)c2[nH]c3ccc(Cl)cc3c2-c2ccccc2)c(C(=O)O)c1OC returned KLF5 inh inactive, IEC-6 cytotox 88.3, aSyn 5UTR inh inactive and IEC-6 cytotox cf inactive.
Screening Cc1ccc(NC(=S)Nc2ccc(S(=O)(=O)N3CCOCC3)cc2)cc1S(=O)(=O)N1CCOCC1 returned BaF3 tox inactive, KLF5 inh inactive, APP 5UTR inh inactive, IEC-6 cytotox inactive, aSyn 5UTR inh inactive and Ba/F3 V617F tox inactive.
For Cc1cccc(C)c1NS(=O)(=O)c1ccc(-c2cnc(C3CC3)o2)cc1 the results were KLF5 inh inactive, IEC-6 cytotox 94, aSyn 5UTR inh 103 and IEC-6 cytotox cf 72.
For CC(=O)CC1OC(=O)C(Br)=C1NCc1ccccc1 (stereo unspecified) the results were BaF3 tox 28.4, KLF5 inh inactive, APP 5UTR inh 71.2, IEC-6 cytotox 33.9, aSyn 5UTR inh inactive, Ba/F3 V617F tox 75.2 and IEC-6 cytotox cf inactive.

Compound activity from PubChem.
